Shown is part of a subset that was picked to be rich in hits.
GALK inh – qHTS Assay for Inhibitors of Human Galactokinase (GALK). P51570. Purified GALK, Kinase-Glo residual ATP luminescence. Potency, µM (top dose mostly 57.5 µM), for the others: at the highest dose activity change, negative = inhibition, actives largely listed as inhibitors. 270,000 tested, 0.007% active. AID 1868, 2009; note: % is set by controls: 0 for no effect and ±100 for the full control effect
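Human GALK (5 nM) with 35 uM ATP and 100 uM galactose in 20 mM HEPES pH 8.0, 5 mM MgCl2, 60 mM NaCl, 1 mM DTT, 0.01% BSA. After 1 h at room temperature, leftover ATP was read by Kinase-Glo Plus luminescence.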
USP2a block – qHTS Assay for Inhibitors of Ubiquitin-specific Protease USP2a Using CHOP2 as the Reporter; Ubiquitin carboxyl-terminal hydrolase 2 (Homo sapiens), O75604; USP2 core, Ub-CHOP2 coupled fluorogenic reporter, 485/531; Potency, µM (top dose mostly 38.3 µM), for the others: at the top dose activity change, negative = inhibition, hits mostly inhibitors; 330,000 tested, 0.01% active; AID 463254, 2010;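 note: plate controls were DMSO wells for no effect and full inhibition by NEM control for full effect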
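USP2 core (10nM final) preincubated 30min RT with compound in 20mM Tris-HCl pH 8.0, 2mM CaCl2, 2mM beta-mercaptoethanol, 0.05% CHAPS; 25nM Ub-CHOP2 plus 25nM reporter substrate added, fluorescence (Ex485/Em531) read after 60min.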
ClpP mod – qHTS Assay for Activators of ClpP; AID 651965, 2013; Potency, µM (doses to about 57.5 µM), without a hit: at the highest dose activity change, negative = active; 340,000 tested, 1.9% active; purified B. subtilis ClpP, FRET peptide cleavage, 20 min; active = well fitted falling curve with a large enough effect; inconclusive = small, poorly fitted or top-dose-only effect; inactive = no such curve, though single readings can be large or run the other way; note: the source files actives as falling curves though it sought activators and does not explain the sign; nearly all actives have a fitted effect of over 65% in size
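Purified B. subtilis ClpP, 10 microg/mL final in Tris/HCl pH8 with KCl, BSA, glycerol and Tween-20, cleaved an Abz/nitrotyrosine-quenched decapeptide. Fluorescence (ex 320, em 430) was read at 0 and 20 min at room temperature. Delta was normalized to 5.8 microM ADEP and DMSO/no-enzyme controls.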
Eya2 inh – qHTS Assay for Inhibitors of the Phosphatase Activity of Eya2; AID 488837, 2010; 330,000 tested, 0.006% active; recombinant Eya2, OMFP fluorescence dephosphorylation (OMFP is methylfluorescein phosphate); Potency, µM (titrated, usually from 76.9 µM), for inactives: at the top dose activity, negative = inhibition, actives largely listed as inhibitors; note: % is set by controls: 0 for no effect and ±100 for the full control effect
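Eya2 (0.2 uM) preincubated 10 min at ambient with compound, then OMFP substrate added at 50 uM; 10 min reaction in 50 mM HEPES pH 7.5, 50 mM NaCl, 5 uM MgCl2, 0.05% BSA, 1 mM DTT. Fluorescence read at Ex 485/Em 525 nm.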
The depositor's hits bear a star; u = inconclusive; x = no result shown; ! = a repeat was not active. Unless noted, calls come from the whole dose curve; as a rule, active = well fitted inhibition curve with a large enough effect; inconclusive = small, poorly fitted or top-dose-only effect, or effect the other way; inactive = flat fitted curve, though single readings scatter. Potency is the fitted concentration of half-maximal effect.

SMILES | GALK inh | USP2a block | ClpP mod | Eya2 inh
Fc1ccc(NC(=S)Nc2ccc(Br)cc2)cc1 | -3% | -1% | 28µM* | -2%
C=C(Cl)COc1ccc2c(CCCC)cc(=O)oc2c1 | 0% | 4% | 28µM* | -24%
CCCCn1c(N)c(N(CCOC)C(=O)COC(=O)COc2cc(C)ccc2Cl)c(=O)[nH]c1=O | x | 1% | 1% | 13%
CCOC(=O)c1nnn(-c2nonc2-n2cccc2)c1C | -5% | 1% | 1% | -10%
CC(OC(=O)c1ccccc1NCCO)C(=O)NCC(=O)Nc1ccc(F)c(F)c1F (stereo not given) | -3% | 0% | 16µM* | 5%
Cc1ccc(S(=O)(=O)N2[C@@H](c3ccccc3)C(C(=O)O)=CC[C@H]2c2ccc(Cl)c(Cl)c2)cc1 | x | -2% | -1% | -1%
O=C(NCCOc1ccccc1F)C1CC(=O)N(c2ccc3c(c2)OCCO3)C1 (stereo not given) | x | 3% | 2% | 14%
Cn1ccnc1SCC(=O)n1c2c(c3ccccc31)CCCC2 | x | 2% | 32µM* | -12%
Cc1c(-c2ccccc2)[nH]n2c(=O)c3c(nc12)CCCC3 | 0% | -1% | 25µM* | 3%
CCN(C(=O)CSc1nnc(Nc2ccccc2C)s1)C1CCS(=O)(=O)C1 (stereo not given) | -1% | 3% | 28µM* | 8%
Cc1ccc(S(=O)(=O)c2cn(C)c3cc(N4CCN(C)CC4)c(F)cc3c2=O)c(C)c1 | -1% | 3% | 5% | -13%
O=C(CCN1C(=O)C2C3C=CC(C3)C2C1=O)N1CCN(c2ccccn2)CC1 (stereo not given) | -5% | 1% | 16µM* | 4%
COc1cc(C)ccc1OCCOc1c(C)cccc1Cl | 1% | 3% | 1% | 2%
COc1ccccc1CC(=O)Nc1cc2oc3ccccc3c2cc1OC | -6% | 1% | 32µM* | 2%
Cc1onc(-c2ccccc2)c1C(N)=O | 1% | -2% | -1% | -2%
COCCn1c(SCC(=O)Nc2ccccc2OC)nnc1-c1ccco1 | -1% | 2% | x | -1%
CCOC(=O)c1sc2nc(CC(=O)OC)nc(NCc3ccc(F)cc3)c2c1C | -6% | 0% | 3.5µM* | 0%
COc1ccc(NC(=O)CN(C)C(=O)c2sc3cc(Cl)ccc3c2Cl)cc1 | x | 0% | 28µM* | 3%
CC(C)Sc1nc(NCc2ccco2)c2c3c(sc2n1)COC(C)(C)C3 | 6% | 1% | 28µM* | -5%
C=CCn1c(SCC(=O)NCC(c2ccccc2)N(C)C)nc2sc3c(c2c1=O)CCC3 (stereo not given) | x | x | -2% | x
COc1cc(N)c(Cl)cc1C(=O)OCC(=O)Nc1cccnc1Cl | x | 0% | 28µM* | 23%
CCN(C(=O)COC(=O)Cc1coc2cc(C)ccc12)c1c(N)n(Cc2ccccc2)c(=O)[nH]c1=O | x | 1% | -1% | -2%
O=C(O)c1cccc(NC(=O)c2ccc3c(c2)C(=O)N(CC2CCCO2)C3=O)c1 (stereo not given) | 4% | 2% | 2% | 4%
Cn1c(=O)c2nc(-c3ccccc3)c(-c3ccccc3)nc2n(C)c1=O | x | x | -9% | x
CNC(=O)COC(=O)COc1ccc2c(C)cc(=O)oc2c1 | 0% | 5% | x | -2%
SMILES | GALK inh | USP2a block | ClpP mod | Eya2 inh
COC(=O)c1ccccc1NC(=O)NCc1ccccn1 | 2% | 0% | 28µM* | -2%
Cc1cc(C)n2cc(CSc3nncn3C)nc2n1 | 11% | 2% | x | 5%
COc1cccc(-c2nc3ccccc3s2)c1 | 1% | 6% | 28µM* | 3%
COCCN(C(=O)COC(=O)c1ccccc1Cc1ccccc1)c1c(N)n(Cc2ccccc2)c(=O)[nH]c1=O | x | -3% | -1% | -21%
O=c1c(-c2ccc(Cl)cc2)coc2c(CN3CCOCC3)c(O)ccc12 | 3% | 2% | 28µM* | -4%
CC(=O)c1sc(NC(=O)c2cc(-c3ccccc3)nn2-c2ccccc2)nc1C | 1% | 1% | x | -19%
COc1cc(-c2nc3ccc4ccccc4c3c3c2CCC3)cc(OC)c1OC | -2% | -1% | 25µM* | -7%
Cn1c(=O)c2c(nc(N/N=C/c3ccc(OC(=O)c4ccco4)cc3)n2Cc2ccccc2)n(C)c1=O | 0% | 0% | 28µM* | -2%
CN(C)CCNc1ncnc2c1sc1nc(N3CCCC3)c3c(c12)CC(C)(C)OC3 | -3% | 0% | x | 8%
Cc1cc2c(c(=O)n1CCN(C)C)C(c1ccncc1)C(C#N)=C(N)O2 (stereo not given) | -4% | 0% | 2.5µM* | 1%
CC1CCN(C2(O)C(=O)Nc3ccc(Cl)cc32)CC1 (stereo not given) | 2% | -1% | 13µM* | 4%
CC(C)CN(C(=O)CCC(=O)OCC(=O)c1ccc(F)c(F)c1)c1c(N)n(CC(C)C)c(=O)[nH]c1=O | 1% | -7% | 1% | -14%
COc1cccc(CN2C(=O)c3ccccc3C2C(=O)NCC2CCCO2)c1 (stereo not given) | 1% | -1% | -1% | 5%
CC(=O)c1cccc(NC(=O)c2ccc3c(c2)c(C)c(C)n3Cc2ccc(Cl)cc2)c1 | x | x | -5% | x
CC(=O)Oc1ccc(C(=O)Nc2ccc3c(c2)C(=O)N(CCC(=O)O)C3=O)cc1 | 3% | -1% | 28µM* | 11%
CCOc1nc(C)ccc1-c1noc(CC)n1 | 1% | 2% | -5% | 3%
COc1ccc2oc(C(=O)OCC(=O)N3CCCC(C)C3)c(C)c2c1 (stereo not given) | x | -1% | 14µM* | -17%
Cc1ccc(C(=O)Nc2ccc(N3CCN(S(C)(=O)=O)CC3)cc2)cc1 | -1% | 3% | -5% | -14%
c1csc(C2Nc3ccccc3-c3nc4ccccc4n32)c1 (stereo not given) | -2% | 1% | 11% | 1%
CNC(=S)N(Cc1ccco1)Cc1cc2cc3c(cc2[nH]c1=O)OCCO3 | 0% | 3% | u | -7%
CC(C)(C)CC(C)(C)NC(=O)c1ccc2snnc2c1 | 0% | 10% | x | 16%
Cc1ccc(-c2ccccc2NC(=O)CS(=O)CC(=O)Nc2ccc(C)c(Cl)c2)o1 (stereo not given) | 7% | 1% | 0% | 8%
CCN(CC)C1=NS(=O)(=O)c2cc([N+](=O)[O-])ccc21 | -1% | 2% | x | -12%
O=C(c1nc2nc(-c3ccccc3)cc(C(F)(F)F)n2n1)N1CCCCC1 | -1% | 2% | 28µM* | 0%
C=C(Cl)COc1ccc2c(C)cc(=O)oc2c1 | 1% | -1% | 10µM* | 3%
SMILES | GALK inh | USP2a block | ClpP mod | Eya2 inh
CC(C)C(=O)Nc1ccc(-c2nc3cccnc3o2)cc1 | -4% | -2% | -20% | 2%
COC(=O)c1c(NC(=O)COC(=O)[C@@H](NS(=O)(=O)c2ccc(C)cc2)C(C)C)sc2c1CCC2 | 0% | -10% | 28µM* | 0%
CCCN1CCN(C(=O)Cn2c(-c3cccs3)cc3ccccc32)CC1 | x | x | 32µM* | x
CC(C)N(C(=O)c1ccc2nc(-c3ccccc3)c(-c3ccccc3)nc2c1)C(C)C | x | -1% | 28µM* | -9%
CCN(CC)c1ccc(/C=N/NC(=O)c2cc3ccccc3[nH]2)cc1 | 6% | 0% | 4% | -4%
CC(=O)OCC(=O)c1ccc2ccn(C(C)=O)c2c1 | -2% | -1% | 35µM* | -2%
Cc1ccc(C(C)C)c(OCC(=O)Nc2cccc(-c3nc4ncccc4o3)c2)c1 | x | x | 22µM* | x
